The source of these data is PubChem BioAssay (NCI).

Compounds without any hit were thinned out: in the full panel of roughly 83,000, 20% have a hit.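 In brief: 96-well plates, 48 h treatment, single concentration, percent growth endpoint.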 Unmarked numbers belong to inactive results. Activity calls are given as the source filed them. Rule for the calls: active = growth percent below 10; inactive = the rest.

Common to all, as to assay: NCI-60 one-dose screen, 48 h (100 = growth as untreated, 0 = no growth, -100 = all killed)
Holding throughout (details): 10 µM unless noted

Test [1] concerns EKVX NSCLC.
Test [2] has as its system SN12C renal.
Test [3] relates to UO-31 renal.
Test [4] relates to TK-10 renal.
The test system of test [5] is ACHN renal.
Test [6] relates to CAKI-1 renal.
Test [7] deals with A498 renal.
The test system of test [8] is MOLT-4 leukemia.
Test [9] concerns RPMI-8226 leukemia.
The test system of test [10] is OVCAR-8 ovarian.
For test [11], the system named is OVCAR-5 ovarian.
For test [12], the system named is OVCAR-4 ovarian.
Test [13] deals with SK-OV-3 ovarian.
For test [14], the system named is IGROV1 ovarian.
In test [15] the test system is OVCAR-3 ovarian.
Test [16] relates to HS 578T breast.
Test [17] concerns NCI/ADR-RES ovarian.
Test [18] deals with SK-MEL-2 melanoma.
Test [19] concerns SR leukemia.
The test system of test [20] is CCRF-CEM leukemia.

Take `C=CCSSc1ncnc2c1ncn2C1OC(CO)C(O)C1O` (centres undefined): the growth was 91.9% in test [1]; 76.2% in test [2]; 36.5% in [3]; 26% in test [4]; 25.3% in test [5]; -2.6% (active) in [6]. Besides, the growth in test [7] was 43.3%; in test [8], 13.2%; in test [9], -8.17% (active); in test [10], 20.1%; in test [11], 45.3%; in test [12], 33.8%. In addition, the growth in test [13] is 7.46% (active); in test [14], 34.9%; in test [15], 29.1%; in test [16] it was 47.9%; in test [17], 28.4%.

As to `CC(C)(C)N1CCC1CN` (centres undefined), the growth is 72.1% in [18]; 111% in test [2]; 91.1% in test [3]; 106% in test [4]; 114% in test [5]; 88.5% in test [7]. Moreover, the growth was 128% in test [8]; 101% in [19]; 97.5% in [10]; 107% in test [11]; 103% in [12]; 104% in [13]. Also, the growth in test [14] was 112%; in test [16], 117%; in test [17] it was 113%.

For `O=C(Nc1cccc2[nH]c(C(F)(F)F)nc12)c1ccc(-n2cnnn2)cc1`, the growth is 108% in test [2]; 75.9% in test [3]; 108% in test [4]; 99.5% in test [5]; 95.4% in [6]; 83.1% in test [7]. Further, the growth was 28.6% in [20]; 32.4% in [8]; 79.5% in test [19]; 48.7% in [9]; 89.4% in test [10]; 123% in test [11]. The growth in test [12] is 90.5%; in test [13] it was 104%; in [14], 95.5%; in test [15] it was 76.2%; in [16], 108%; in test [17] it was 107%.

As for `COc1ccc(C(=O)c2sc3nc4c(c(-c5cccnc5)c3c2N)CCCC4)cc1OC`, the growth is 69.8% in [2]; 63.8% in test [3]; 90% in test [4]; 77.1% in test [5]; 82.8% in test [6]; 48.1% in test [7]. Moreover, the growth in test [20] was 55.5%; in test [8] it was 41.4%; in [19] it was 37.8%; in [9], 4.67% (active); in test [10], 85%; in [11], 86.4%. Further, the growth was 74% in test [12]; 104% in test [13]; 117% in test [14]; 89.9% in test [15]; 65.8% in test [16]; 89.3% in [17].

As for `O=C1c2c(O)cc(O)cc2-c2c(-c3ccc(O)cc3)oc3cc(O)cc1c23`, the growth in [18] is 72.3%; in test [3] it was 12.7%; in [4] it was 63.4%; in [5] it was 9.27% (active); in test [6], 33%; in test [7], 62.5%. Further, the growth in test [20] was 6.03% (active); in [8], 1.37% (active); in test [19] it was 0.6% (active); in test [9] it was 41.8%; in test [10], 46.6%; in [11], 111%. Also, the growth in test [12] is 61.5%; in test [13], 15.7%; in test [14], 52.2%; in test [15], 44%; in test [16], 32.1%; in test [17], 90.4%.

Take `Cc1cc(N2CCN(C)CC2)nc(NC2CCCC(Nc3ccnc4cc(Cl)ccc34)C2)n1` (centres undefined): the growth in [18] is -66.7% (active); in [2] it was -21% (active); in test [3] it was -100% (active); in test [4], -75.8% (active); in test [7] it was 54.5%; in [20], -26% (active). The growth in test [8] was 1.05% (active); in test [19], -31% (active); in test [9] it was -47.8% (active); in test [10], 5.87% (active); in test [11], 9.67% (active); in test [12] it was 20.3%. The growth in [13] was 18.6%; in test [14], 10.5%; in [15] it was -18.7% (active); in [16], -18.7% (active); in [17], 18.7%.

With `NC(CSC(c1ccccc1)(c1ccccc1)c1ccc(Cl)cc1)C(=O)O` (centres undefined), the growth in test [18] was -9.63% (active); in test [2] it was 27.5%; in [3], 65%; in [4] it was 64.8%; in test [5], 53%; in [7] it was 26.7%. For the same molecule, the growth is 3.48% (active) in test [20]; 6.35% (active) in [8]; -24.5% (active) in [19]; -15.9% (active) in test [10]; 12.2% in test [11]; 63.2% in test [12]. Also, the growth in test [13] was 17.2%; in test [15], -41.4% (active); in [16], -36.2% (active); in test [17], -20.5% (active).

As for `COc1ccc(C(=O)c2sc3nc(C)cc(C)c3c2N)cc1OC`, the growth was 102% in test [2]; 87.3% in [3]; 88.7% in [4]; 88.2% in [5]; 99.5% in test [6]; 98.2% in [20]. The growth in test [8] is 96.4%; in [19] it was 83.5%; in [9] it was 96%; in [10], 65.7%; in test [11], 104%; in test [12], 85.3%. For the same molecule, the growth in test [13] is 77.6%; in [14] it was 88.8%; in [15], 94.8%; in test [16] it was 91.2%; in test [17] it was 90.2%.

In the case of `COc1cccc(/C=N/NC(=O)c2ccccc2Nc2ccnc(C(F)(F)F)c2)c1O`, the growth was 10.5% in test [1]; 21.2% in test [2]; 7.6% (active) in [3]; 28.7% in test [4]; 5.22% (active) in [5]; -2.16% (active) in test [6]. The growth in test [7] was -13% (active); in [8] it was 34.1%; in test [19], 30.3%; in test [9], -18.8% (active); in test [10] it was 19.7%; in test [11] it was 20.7%. Moreover, the growth in [12] is 27.9%; in [13] it was 8.06% (active); in [14], 4.92% (active); in test [15] it was 43.2%; in [16], 44.9%; in test [17], 6.84% (active).
